The source of these data is PubChem BioAssay.

Test [1] has as its system Human papillomavirus type 1a protein E7 (residues 44-93). Put plainly: small molecules binding HPV E7 44-93 – biochemical, small-molecule microarray, residues 44-93, 635 nm fluorescence, primary screen (AID 1108).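 Also: E7 fragment applied at 1 µg/mL in TBST for 1 h at 4 C; score combines spot fluorescence with its signal to noise ratio.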 To be noted: fluorescence 635 nm, higher = more signal.
A short description of test [2]: hepatitis C replication reporter changes, two-sided – Huh7 cells, luciferase reporter, HCV replication inhibitor project, primary screen (AID 1109).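 Also: huh7 hepatoma cells harbouring a luciferase neomycin HCV replicon reporter; luciferase luminescence as measure of HCV replicon replication; test concentration not given here.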 The conditions noted are these: Huh7 HCV replicon luciferase reporter, 48 h; higher = more signal. For orientation: Reporter assays use an easily measured gene product as a stand-in for the process of interest.
Test [3] concerns the target Left-right determination factor 2 (Homo sapiens) (UniProt O00292). The test can be described thus: small molecules binding LEFTY2 protein – biochemical, small-molecule microarray, 635 nm fluorescence scan, primary screen (AID 1110). To be noted: higher = more signal.
Test [4] has as its target Calmodulin-1 (Homo sapiens) (UniProt P0DP23). Put plainly: small molecules binding calmodulin-1 with EGTA – biochemical, small-molecule microarray, Cy5-labelled CALM1, profiling panel (AID 1111).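 Also: labelled calmodulin applied in Tris saline Tween buffer holding calcium plus EGTA and DTT.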 The conditions noted are these: Cy5-CALM1 binding fluorescence, higher = more signal.
For test [5] the target is unchanged. Put plainly: small molecules binding Ca-loaded calmodulin-1 – biochemical, small-molecule microarray, Cy5-labelled CALM1, plus calcium, artefact control for SMM control-protein annotation, profiling panel (AID 1112).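 Also: score merges spot fluorescence with signal to noise from triplicate slides.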 The conditions noted are these: Cy5-CALM1 binding fluorescence, higher = more signal.
Test [6] can be described thus: probe aWnt5a binding to arrayed compounds – biochemical, biotinylated probe, 635/667 nm fluorescence, primary screen (AID 1113).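 Also: score merges 667 nm fluorescence intensity with signal-to-noise per printed feature.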 The conditions noted are these: small-molecule microarray, higher = more signal.
Test [7] in a line: probe aShh binding to arrayed compounds – biochemical, biotinylated probe, 635/667 nm fluorescence, primary screen (AID 1114).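 Also: probe is biotin-labelled aShh protein from a stem cell growth factor screen; measures binding of labelled protein to compounds printed on the slide; score merges feature fluorescence at 667 nm with signal-to-noise.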 To be noted: small-molecule microarray, higher = more signal.
Test [8] in a line: probe aNog binding to arrayed compounds – biochemical, biotinylated probe, 635/667 nm fluorescence, primary screen (AID 1115).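 Also: probe is biotinylated aNog protein used at 0.15 µg/mL for 1 h at 4 C; z-score combines 667 nm fluorescence of each spot with its signal to noise.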 The conditions noted are these: small-molecule microarray, higher = more signal.
The target in test [9] is Torsin-1A-interacting protein 1 (Homo sapiens) (UniProt Q5JTV8). Put plainly: compound microarray binding of lysate hLAP1 – cell lysate, small-molecule microarray, COS7 lysate, 635/667 nm fluorescence, primary screen (AID 1116). The conditions noted are these: 635 nm fluorescence, higher = more signal.
The target in test [10] is Alpha-bungarotoxin (Bungarus multicinctus) (UniProt P60615). Put plainly: compounds binding labelled alpha-BTX control protein – biochemical, small-molecule microarray, Alexa647 label, 635/667 nm fluorescence, artefact control for SMM control protein annotation, profiling panel (AID 1117). The conditions noted are these: alpha-BTX-A647 binding fluorescence, higher = more signal.

Molecules are shown by their SMILES.

Sequence of Torsin-1A-interacting protein 1 (Homo sapiens) (Q5JTV8 whole entry, looked up): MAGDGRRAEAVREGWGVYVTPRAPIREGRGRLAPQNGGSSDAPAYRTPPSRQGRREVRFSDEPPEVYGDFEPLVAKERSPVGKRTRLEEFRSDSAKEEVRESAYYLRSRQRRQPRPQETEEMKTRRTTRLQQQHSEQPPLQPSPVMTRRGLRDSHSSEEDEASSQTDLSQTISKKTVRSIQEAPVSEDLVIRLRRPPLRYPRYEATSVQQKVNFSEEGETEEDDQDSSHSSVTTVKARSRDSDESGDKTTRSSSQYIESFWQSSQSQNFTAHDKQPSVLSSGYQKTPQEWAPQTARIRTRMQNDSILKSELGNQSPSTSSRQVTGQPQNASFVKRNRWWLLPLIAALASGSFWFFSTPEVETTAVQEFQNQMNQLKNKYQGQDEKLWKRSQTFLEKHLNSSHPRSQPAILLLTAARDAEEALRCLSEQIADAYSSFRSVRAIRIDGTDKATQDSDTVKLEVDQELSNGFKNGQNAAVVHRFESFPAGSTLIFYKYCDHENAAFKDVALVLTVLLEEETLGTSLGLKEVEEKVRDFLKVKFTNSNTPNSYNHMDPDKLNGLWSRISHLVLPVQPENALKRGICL
Sequence of Alpha-bungarotoxin (Bungarus multicinctus) (P60615 whole entry, looked up): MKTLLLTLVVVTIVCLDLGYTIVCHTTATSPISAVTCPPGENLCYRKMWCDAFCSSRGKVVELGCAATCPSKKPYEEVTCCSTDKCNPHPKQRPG
Sequence of Left-right determination factor 2 (Homo sapiens) (O00292 whole entry, looked up): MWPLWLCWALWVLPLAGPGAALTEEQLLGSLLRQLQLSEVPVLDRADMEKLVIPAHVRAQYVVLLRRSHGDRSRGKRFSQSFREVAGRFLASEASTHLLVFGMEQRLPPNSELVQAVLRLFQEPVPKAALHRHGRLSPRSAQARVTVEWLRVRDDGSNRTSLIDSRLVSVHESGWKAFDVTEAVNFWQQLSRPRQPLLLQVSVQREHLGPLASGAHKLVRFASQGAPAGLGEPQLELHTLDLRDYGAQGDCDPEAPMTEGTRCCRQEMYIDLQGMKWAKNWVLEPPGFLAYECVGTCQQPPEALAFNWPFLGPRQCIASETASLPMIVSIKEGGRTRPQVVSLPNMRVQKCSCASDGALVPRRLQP

Turning to `CCOC(=O)[C@H](Cc1ccccc1)NC(=O)CCC1CC(OC(=O)NCc2ccc3c(c2)OCO3)CC2(CCCC(COC(=O)NCCC(C)C)O2)O1` (stereo not given in full), the composite z-score was 1.38 in test [1]; 0.619 in [3]; 0.487 in test [4]; -0.252 in [5]; 0.0704 in [6]; 0.0639 in test [7]. Moreover, the composite z-score in [8] is -0.19; in [9] it was 0.0293; in test [10] it was 0.434. Further, in test [2], the z-score is -1.01.
For the molecule `CC(=O)OC[C@H]1O[C@@H](ON=C(C)CCN2CCCc3nc(C)c(C)cc32)[C@H](OC(C)=O)[C@@H](OC(C)=O)[C@@H]1OC(C)=O`, the composite z-score is 1.38 in test [1]; 0.737 in test [3]; 0.113 in test [4]; -0.743 in test [5]; -0.117 in test [6]; -0.167 in [7]. Besides, the figures for the composite z-score in [8], in test [9] and in test [10] were 0.0401, 0.466 and 0.0927, respectively. Further, the z-score in test [2] was -1.14.
As for `COC(=O)[C@@H]1CC[C@H](C)[C@@H](c2ccc(C)cc2)N1C(=O)c1ccc(C=NO[C@@H]2O[C@H](COC(C)=O)[C@@H](OC(C)=O)[C@H](OC(C)=O)[C@H]2OC(C)=O)cc1`, the composite z-score in test [1] is 0.918; in test [3], 0.368; in test [4], 0.0167; in test [5], -0.371; in test [6], -0.124; in test [7] it was 0.313. The composite z-score in test [8] was -0.0208; in [9] it was 0.218; in [10] it was 0.884. Further, the z-score in test [2] is -0.465.
With `CCOC(=O)[C@H](CC(C)C)NC(=O)CCC1CC(OC(=O)NCc2ccc3c(c2)OCO3)CC2(CCCC(COC(=O)NCC3CCCCC3)O2)O1` (stereo not given in full), the composite z-score is 1.39 in test [1]; 0.894 in test [3]; -0.0184 in test [4]; -0.381 in test [5]; -0.0087 in test [6]; 0.131 in test [7]. For the same molecule, the composite z-score in test [8] was -0.367; in test [9], 0.711; in test [10], 0.415. The same molecule came in with a z-score in test [2] of -1.49.
On to `CC(C)=CCCC(C)=CCON=C1C[C@@H](O)[C@@H](O)[C@@H]2[C@@H]3C(=O)N(c4ccc(F)cc4F)C(=O)[C@@H]3CC[C@H]12`, for which the composite z-score in [1] is 1.36; in test [3], 0.621; in [4], -0.0184; in test [5], -0.778; in [6], -0.124; in test [7], 0.0668. Also, the composite z-score was -0.379 in [8], 0.153 in test [9] and 0.39 in test [10]. The molecule also had a z-score in test [2] of 0.19.
In the case of `CC(CCN1CCc2nc(-c3ccccc3)c(-c3ccccc3)cc2C1)=NOC[C@@H](O)COCc1ccco1`, the composite z-score was 0.58 in [1]; 0.718 in [3]; -0.216 in test [4]; -0.625 in [5]; -0.0346 in [6]; 0.0048 in test [7]. Further, the composite z-score is -0.0524 in test [8], 0.323 in test [9] and 0.365 in test [10]. In test [2], this molecule showed a z-score of -1.11.
Turning to `CC=CC1=C(CO)C(=O)[C@@H]2O[C@@H]2C1=O`, the composite z-score in test [1] is -1.52; in test [3], 1.27; in test [4], -1.58; in test [5] it was -1.61; in test [6] it was -0.145; in test [7], -0.304. Further, the composite z-score is 0.0947 in [8], -0.822 in [9] and 0.177 in [10]. The molecule also registered a z-score in test [2] of -2.28.
Take `CO[C@H]1COC(=O)CC=C[C@H](C)[C@@H](OC)COC(=O)[C@H](C)COC(=O)CC=C[C@@H]1C`: the composite z-score is -0.61 in [1]; 1.33 in test [3]; -0.774 in test [4]; -1.62 in test [5]; -0.154 in test [6]; -0.439 in test [7]. The composite z-score in test [8] is -0.303; in test [9], -0.396; in [10] it was -0.876. Besides, the z-score in test [2] came to 0.507.
On to `CO[C@H]1COC(=O)CC=C[C@H](C)COC(=O)[C@@H](C)NC(=O)CC=C[C@@H]1C`, for which the composite z-score is -1.45 in test [1]; 1.54 in test [3]; -1.13 in test [4]; -2.44 in test [5]; -0.0816 in [6]; -0.0035 in [7]. The composite z-score in test [8] is -0.137; in test [9] it was 0.621; in test [10], 0.13. In test [2], this molecule gave a z-score of -1.83.
Turning to `CCc1cc2c(nc1CC)CCN(CCC(C)=NO[C@H](C)c1cn([C@@H]3COC[C@H]3O)nn1)C2`, the composite z-score in [1] is -0.236; in test [3] it was 0.368; in test [4], -0.433; in test [5], -0.931; in test [6], -0.0479; in [7], 0.0723. Moreover, the values for the composite z-score in [8], in [9] and in test [10] were -0.172, 0.651 and 0.173, respectively. In addition, the z-score in test [2] is -0.53.
As for `CC(C)=CCCC(C)=CCON=C1C[C@@H](O)[C@@H](O)[C@@H]2[C@@H]3C(=O)N(Cc4ccccc4)C(=O)[C@@H]3CC[C@H]12`, the composite z-score is 0.759 in [1]; 0.985 in test [3]; 0.0703 in test [4]; -0.985 in [5]; -0.164 in test [6]; -0.2 in test [7]. Besides, the composite z-score in test [8] was -0.0223; in [9], 0.577; in test [10] it was 0.121. This molecule returned a z-score in [2] of -2.74.
As for `CC[C@@H](c1ccccc1)n1c(=O)n2n(c1=O)[C@H]1[C@H](O)[C@@H]3O[C@@H]3C(=O)[C@H]1CC2`, the composite z-score in test [1] is 0.225; in [3] it was 0.497; in test [4], -0.202; in [5], -0.246; in test [6], -0.101; in [7], -0.0474. Moreover, the composite z-score was -0.209 in test [8], -0.113 in [9] and 0.414 in test [10]. The molecule further showed a z-score in [2] of -4.01.
